In PubChem BioAssay AID1117319 (Southern Research Institute, 2015):
Where “and” joins values, the source holds several entries; their conditions need not be identical. Equal values may be shown once. About 1,500 (0.58%) of roughly 260,000 compounds were called active. Not shown: some 5% with an inconclusive outcome. These entries were drawn from the full list. Entries with a potency or affinity are not part of this list. Values without a mark were called inactive.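 How the source made its calls: active means inhibition above a set limit at one or more doses, reproduced on every date tested; inconclusive means results disagree between test dates, or hit never tested in dose response; inactive means the rest.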

These compounds were tested against Virion infectivity factor (Human immunodeficiency virus type 1 group M subtype B (isolate BH10)) + Virion infectivity factor (Human immunodeficiency virus type 1 group M subtype B (isolate BRU/LAI)) + Virion infectivity factor (Human immunodeficiency virus type 1 group M subtype B (isolate PCV12)) + Virion infectivity factor (Human immunodeficiency virus type 1 group M subtype B (isolate HXB2)) + DNA dC->dU-editing enzyme APOBEC-3G (Homo sapiens) (UniProt P69720+P69721+P69722+P69723+Q9HC16) (assay: HIV-1 Vif–A3G interaction blockers – biochemical, TR-FRET, GST-Vif 1-94, biotin-A3G peptide, dose response retest, primary screen (AID 1117319;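 further: Vif residues 1-94 fused to GST binding biotinylated APOBEC3G peptide 110-148; 0% = full assay without inhibitor and 100% = GST in place of GST-Vif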)). Details: TR-FRET GST-Vif / biotin-A3G peptide binding; hits give high values.

SMILES | inhibition
O=C(NCc1ccccc1)C1=C[C@H](C2CC2)C[C@H](OCCCCO)O1 | -0.51%
CC1=C(C(=O)OCC2CCCO2)C(c2ccc(O)cc2)NC(=O)N1 (stereo not given) | 10.8%
CCN(C(=O)c1cc2ccccc2o1)C12CC3CC(CC(C3)C1)C2 | -6.34%
CN(C)c1ccc(/C=C(/NC(=O)c2ccccc2)C(=O)N/N=C/c2ccc([N+](=O)[O-])c(O)c2)cc1 | 15.2% and -3.76%
O=C(N/N=C/c1ccc(Br)o1)/C(=C/c1ccc([N+](=O)[O-])cc1)NC(=O)c1ccccc1 | 12.1%
Cc1cc(=O)oc2cc(OCC(=O)OCC(=O)Nc3ccc4ccccc4c3)ccc12 | -10.1%
Cn1nnnc1SCC(=O)N1c2ccccc2CCc2ccccc21 | 3.78%
CC(C)(Oc1ccc(-c2ccco2)cc1)C(=O)O | 3.13%
O=C(O)c1sc(C(=O)O)c(-c2ccccc2)c1-c1ccccc1 | 2.28%
O=S(=O)(c1ccccc1)N1N=C(c2ccc(Cl)cc2)CC1c1ccco1 (stereo not given) | 4.42%
O=C(/C=C/c1ccccc1)Nn1cnnc1 | -6.05%
NC(=O)Cc1ccc(C(=O)c2ccc(F)cc2)s1 | -4.28%
Cc1ccccc1OCCC(=O)OCC(=O)NCCc1ccc(S(N)(=O)=O)cc1 | -1.77%
CCOc1ccccc1C(=O)NCC(=O)NCCc1ccc(S(N)(=O)=O)cc1 | 0.59%
COc1ccccc1C(=O)Nc1cccc(NC(C)=O)c1 | 12.4%
Cc1ccc(S(=O)(=O)N(C(=O)c2ccncc2)c2ccc3oc4c(c3c2)CCCC4)cc1[N+](=O)[O-] | -4.21%
Oc1ccc2oc3c(c2c1C=NCc1ccncc1)CCCC3 | 24.2%
CCOc1ccccc1C(=O)N[C@H](C(=O)Nc1ccc(OC)c(S(=O)(=O)N2CCOCC2)c1)C(C)C | -13.1%
O=C1OCCC1Sc1nnc(-c2cccnc2)n1-c1ccccc1F (stereo not given) | 5.98%
CCOC(=O)N1CCN(Cc2nnc(-c3cccc(Br)c3)o2)CC1 | -4.74%
Cc1ccc2nc(N3CCN(C)CC3)c(C#N)cc2c1 | 1.03%
Cc1ccc2cc(C#N)c(N3CCN(C)CC3)nc2c1 | 3.3%
Cn1c(N)c(C(=O)COC(=O)/C=C/c2ccccc2F)c(=O)n(C)c1=O | 0.83%
COc1cccc(C(C)=NNc2ccc([N+](=O)[O-])cc2[N+](=O)[O-])c1OC | 0.32%
C/C(=N\NC(=O)c1ccc([N+](=O)[O-])cc1)c1cc2ccccc2oc1=O | 13.4%
